Assay results reported in PubChem BioAssay AID1159580 (chemical genetic matrix, 2015).
Values joined by “and” are separate entries in the source; they are usually repeats but may differ in a detail not shown here. Equal values may be shown once. In all, about 5,500 compounds went through this assay and about 2,000 (36%) were called active. Not shown: some 18% with an inconclusive outcome. No stated cut-off is given here; in the data, active means normalized growth mostly below about 0.91 (no sharp cut-off); inconclusive means no clear call, values can overlap the other calls; inactive means mostly above about 0.92. The list shows a part of the results. A structure can be active in one record and inactive in another.

Test: chemical genetic growth profiling, strain panel (AID 1159580);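 further: tested at 20 µM; growth read once vehicle control cultures reached saturation at 30 °C; 1 = growth at the plate median or of vehicle wells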
Conditions: growth OD

Measured: normalized growth

COC(=O)C1=C(C)NC(C)=C(C(=O)OC)C1c1ccccc1[N+](=O)[O-]
0.918 (active) and 0.978 (inactive): S. cerevisiae deletion strains, locus YNL322C, strain KRE1, stronger effect = lower value
0.918 (active) and 0.973 (inactive): S. cerevisiae deletion strains, locus YPL241C, strain CIN2, stronger effect = lower value
inactive: S. cerevisiae deletion strains, locus YKL009W, strain mrt4, stronger effect = lower value 0.959 | S. cerevisiae deletion strains, locus YKL068W, stronger effect = lower value 0.965 | S. cerevisiae deletion strains, locus YKL085W, strain MDH1 (second series), stronger effect = lower value 0.956 | S. cerevisiae deletion strains, locus YKL085W, strain MDH1, stronger effect = lower value 0.956 | S. cerevisiae deletion strains, locus YKR026C, strain gcn3, stronger effect = lower value 0.968 | S. cerevisiae deletion strains, locus YKR091W, strain srl3, stronger effect = lower value 0.954 | S. cerevisiae deletion strains, locus YLL001W, strain dnm1, stronger effect = lower value 0.972 | S. cerevisiae deletion strains, locus YLL026W, stronger effect = lower value 0.946 | S. cerevisiae deletion strains, locus YLL041C, strain sdh2, stronger effect = lower value 0.931 | S. cerevisiae deletion strains, locus YLR058C, strain SHM2, stronger effect = lower value 0.996 | S. cerevisiae deletion strains, locus YLR102C, strain apc9, stronger effect = lower value 0.977 | S. cerevisiae deletion strains, locus YLR113W, strain HOG1, stronger effect = lower value 0.942 | S. cerevisiae deletion strains, locus YLR330W, strain CHS5, stronger effect = lower value 0.931 | S. cerevisiae deletion strains, locus YLR342W, strain FKS1, stronger effect = lower value 0.924 | S. cerevisiae deletion strains, locus YLR357W, strain rsc2, stronger effect = lower value 0.937 | S. cerevisiae deletion strains, locus YLR370C, strain arc18, stronger effect = lower value 0.942 | S. cerevisiae deletion strains, locus YLR371W, strain rom2, stronger effect = lower value 0.918 | S. cerevisiae deletion strains, locus YLR384C, strain iki3, stronger effect = lower value 0.976 | S. cerevisiae deletion strains, locus YML032C, strain rad52, stronger effect = lower value 0.959 | S. cerevisiae deletion strains, locus YML120C, strain ndi1, stronger effect = lower value 0.976 | S. cerevisiae deletion strains, locus YML124C, strain tub3, stronger effect = lower value 0.972 | S. cerevisiae deletion strains, locus YMR078C, strain ctf18, stronger effect = lower value 0.981 | S. cerevisiae deletion strains, locus YMR125W, strain sto1, stronger effect = lower value 1.02 | S. cerevisiae deletion strains, locus YMR129W, stronger effect = lower value 0.958 | S. cerevisiae deletion strains, locus YMR263W, strain SAP30, stronger effect = lower value 1 | S. cerevisiae deletion strains, locus YNL071W, strain lat1, stronger effect = lower value 0.941 | S. cerevisiae deletion strains, locus YNL153C, strain GIM3, stronger effect = lower value 0.939 | S. cerevisiae deletion strains, locus YNL175C, strain NOP13, stronger effect = lower value 1.01 | S. cerevisiae deletion strains, locus YNL183C, strain NPR1, stronger effect = lower value 0.927 | S. cerevisiae deletion strains, locus YNL197C, strain WHI3, stronger effect = lower value 0.997 | S. cerevisiae deletion strains, locus YNL224C, strain SQS1, stronger effect = lower value 1.02 | S. cerevisiae deletion strains, locus YNL248C, strain rpa49, stronger effect = lower value 0.951 | S. cerevisiae deletion strains, locus YNL250W, strain rad50, stronger effect = lower value 0.944 | S. cerevisiae deletion strains, locus YNL298W, strain CLA4, stronger effect = lower value 0.953 | S. cerevisiae deletion strains, locus YNL322C, strain KRE1 (second series), stronger effect = lower value 1 | S. cerevisiae deletion strains, locus YNR049C, strain mso1, stronger effect = lower value 0.962 | S. cerevisiae deletion strains, locus YNR052C, strain pop2, stronger effect = lower value 0.968 | S. cerevisiae deletion strains, locus YOL012C, strain htz1 0.327 | S. cerevisiae deletion strains, locus YOL147C, strain pex11, stronger effect = lower value 0.989 | S. cerevisiae deletion strains, locus YOR001W, strain rrp6, stronger effect = lower value 0.91 | S. cerevisiae deletion strains, locus YOR080W, strain dia2, stronger effect = lower value 0.978 | S. cerevisiae deletion strains, locus YOR083W, strain WHI5 (second series), stronger effect = lower value 1.03 | S. cerevisiae deletion strains, locus YOR083W, strain WHI5, stronger effect = lower value 0.909 | S. cerevisiae deletion strains, locus YOR136W, strain idh2, stronger effect = lower value 0.965 | S. cerevisiae deletion strains, locus YOR144C, strain elg1, stronger effect = lower value 0.99 | S. cerevisiae deletion strains, locus YOR231W, strain MKK1, stronger effect = lower value 0.999 | S. cerevisiae deletion strains, locus YOR270C, strain vph1, stronger effect = lower value 0.884 | S. cerevisiae deletion strains, locus YOR290C, strain snf2, stronger effect = lower value 0.958 | S. cerevisiae deletion strains, locus YOR316C, strain cot1, stronger effect = lower value 0.971 | S. cerevisiae deletion strains, locus YPL078C, strain atp4, stronger effect = lower value 0.984 | S. cerevisiae deletion strains, locus YPL106C, strain sse1, stronger effect = lower value 0.932 | S. cerevisiae deletion strains, locus YPL256C, strain CLN2, stronger effect = lower value 0.932 | S. cerevisiae deletion strains, locus YPR119W, strain clb2, stronger effect = lower value 0.981 | S. cerevisiae deletion strains, locus YPR141C, strain kar3, stronger effect = lower value 0.974 | S. cerevisiae deletion strains, locus YPR163C, strain tif3, stronger effect = lower value 0.958
active: S. cerevisiae deletion strains, locus YKL160W, strain elf1, stronger effect = lower value 0.901 | S. cerevisiae deletion strains, locus YKL190W, strain CNB1, stronger effect = lower value 0.84 | S. cerevisiae deletion strains, locus YKR001C, strain vps1, stronger effect = lower value 0.852 | S. cerevisiae deletion strains, locus YLR027C, strain aat2, stronger effect = lower value 0.899 | S. cerevisiae deletion strains, locus YLR039C, strain RIC1, stronger effect = lower value 0.535 | S. cerevisiae deletion strains, locus YLR221C, strain rsa3, stronger effect = lower value 0.893 | S. cerevisiae deletion strains, locus YLR258W, strain gsy2, stronger effect = lower value 0.886 | S. cerevisiae deletion strains, locus YLR262C, strain YPT6 (second series), stronger effect = lower value 0.44 | S. cerevisiae deletion strains, locus YLR262C, strain YPT6, stronger effect = lower value 0.352 | S. cerevisiae deletion strains, locus YLR268W, strain sec22, stronger effect = lower value 0.764 | S. cerevisiae deletion strains, locus YLR320W, strain mms22, stronger effect = lower value 0.864 | S. cerevisiae deletion strains, locus YLR342W, strain FKS1 (second series), stronger effect = lower value 0.643 | S. cerevisiae deletion strains, locus YLR418C, strain cdc73, stronger effect = lower value 0.706 | S. cerevisiae deletion strains, locus YML016C, strain PPZ1, stronger effect = lower value 0.899 | S. cerevisiae deletion strains, locus YMR058W, strain fet3, stronger effect = lower value 0.231 | S. cerevisiae deletion strains, locus YMR205C, strain PFK2, stronger effect = lower value 0.866 | S. cerevisiae deletion strains, locus YMR223W, strain ubp8, stronger effect = lower value 0.839 | S. cerevisiae deletion strains, locus YMR231W, strain pep5, stronger effect = lower value 0.81 | S. cerevisiae deletion strains, locus YMR307W, strain GAS1, stronger effect = lower value 0.43 and 0.863 | S. cerevisiae deletion strains, locus YNL067W, strain RPL9B, stronger effect = lower value 0.824 | S. cerevisiae deletion strains, locus YNL128W, strain TEP1, stronger effect = lower value 0.642 | S. cerevisiae deletion strains, locus YNL209W, strain ssb2, stronger effect = lower value 0.698 | S. cerevisiae deletion strains, locus YNL233W, strain BNI4, stronger effect = lower value 0.845 | S. cerevisiae deletion strains, locus YNL271C, strain bni1, stronger effect = lower value 0.909 | S. cerevisiae deletion strains, locus YNL307C, strain MCK1, stronger effect = lower value 0.903 | S. cerevisiae deletion strains, locus YOL006C, strain TOP1, stronger effect = lower value 0.202 | S. cerevisiae deletion strains, locus YOR061W, strain CKA2, stronger effect = lower value 0.794 | S. cerevisiae deletion strains, locus YOR069W, strain VPS5, stronger effect = lower value 0.906 | S. cerevisiae deletion strains, locus YOR070C, strain gyp1, stronger effect = lower value 0.916 | S. cerevisiae deletion strains, locus YOR106W, strain vam3, stronger effect = lower value 0.718 | S. cerevisiae deletion strains, locus YOR184W, strain ser1, stronger effect = lower value 0.792 | S. cerevisiae deletion strains, locus YOR265W, strain rbl2, stronger effect = lower value 0.903 | S. cerevisiae deletion strains, locus YPL051W, strain arl3, stronger effect = lower value 0.748 | S. cerevisiae deletion strains, locus YPL055C, strain LGE1, stronger effect = lower value 0.64 | S. cerevisiae deletion strains, locus YPL240C, strain hsp82, stronger effect = lower value 0.9 | S. cerevisiae deletion strains, locus YPR167C, strain met16, stronger effect = lower value 0.903 | S. cerevisiae deletion strains, strain wtn01, stronger effect = lower value 0.772 | S. cerevisiae strains, strain wild type, stronger effect = lower value 0.818
